From paper PMC4552634, “A New Set of Chemical Starting Points with Plasmodium falciparum Transmission-Blocking Potential for Antimalarial Drug Discovery” (PLoS ONE, 2015) come the findings set out here.

Among all 13,000 compounds or so, about 3,200 (25%) showed an effect of 50% or more. The list shows a part of the results.

The test system of the assay is P. falciparum stage V gametocytes. Also noted: BacTiter-Glo ATP luminescence viability of purified stage V gametocytes in 384-well plates, per cent inhibition versus DMSO. To be noted: 48 h, 5 µM; inhibitor.
Broadly, the % Inhibition is the drop in the measured response relative to a control, in per cent. Turning to `O=C(Nc1cccc(CN2CCCN(Cc3ccsc3)CC2)c1)c1cc2ccccc2s1` [TCMDC-134612], the “% Inhibition” value came out at -54.77%.

As to `CN1C(=C2SC(=Nc3ccc4ncccc4c3)N(Cc3ccccc3)C2=O)Sc2ccc(Cl)cc21` [TCMDC-124118], the “% Inhibition” value came to 3.008%.

For the molecule `O=S(=O)(Nc1cccc(CCN2CCC(N3CCCCC3)CC2)c1)c1cccc2ccccc12` [TCMDC-134069], the “% Inhibition” value stood at 73%.

For `CC(C)c1ccc(NC(=O)N[C@H]2CCN(CCCCCNC(=O)/C=C/c3ccc(Cl)c(Cl)c3)C2)cc1` [TCMDC-139510], the “% Inhibition” value was 104.6%.

For `CC(C)Nc1cc(C(=O)N[C@@H](Cc2ccccc2)[C@H](O)CNC2CCOCC2)c(F)c(N2CCCCS2(=O)=O)c1` [TCMDC-135541], the “% Inhibition” value is listed as -18.96%.

Consider `O=C(/C=C/c1ccc([N+](=O)[O-])cc1)N1CCC(NS(=O)(=O)c2cccc(C(F)(F)F)c2)CC1` [TCMDC-139443], for which the “% Inhibition” value turned out to be -15.57%.

Take `Cc1ccc(NC(C)C(=O)Nc2ccccc2)cc1S(=O)(=O)N1CCCCCC1` (stereo not drawn) [TCMDC-124868]: the “% Inhibition” value was -63.29%.

On to `N#Cc1ccc(N2CCN(Cc3cccc(-c4cccc(-c5nc6cc(F)ccc6[nH]5)c4)c3)CC2)nc1.O=C(O)C(F)(F)F` [TCMDC-133109], for which the “% Inhibition” value is -21.69%.

In the case of `Cc1noc(C)c1-c1ccc(C(=C2CCCCCC2)c2ccc(O)cc2)cc1` [TCMDC-135873], the “% Inhibition” value was -11.65%.

As to `COc1ccc(CNC2CCN(c3ccc(NC(=O)c4cccc(Cl)c4)cc3)CC2)cc1OC` [TCMDC-124658], the “% Inhibition” value is reported as -12.9%.

For the molecule `Cc1nnc2c(NC(=O)/C=C/c3ccc(OC(F)(F)F)cc3)cc3cc(Cl)ccc3n12` [TCMDC-135918], the “% Inhibition” value was -12.77%.

Regarding `CCc1cn(CC(=O)N(CCOc2ccc(-c3ccc(C(F)(F)F)cc3)cc2)CCN(CC)CC)c(SCc2ccc(F)cc2)nc1=O` [TCMDC-140925], the “% Inhibition” value was 116.2%.

Regarding `N#Cc1nc2ccc(OCCN(Cc3ccccc3C(F)(F)F)c3ccc(C#N)c(C(F)(F)F)c3)cc2s1` [TCMDC-132798], the “% Inhibition” value is 33.49%.

On to `Cc1ccc(-n2c(C)nc3c(Nc4ccc(-c5ccncc5)cc4)ncnc32)c(C)c1` [TCMDC-136289], for which the “% Inhibition” value worked out at 103.3%.

In the case of `Cc1nccn1Cc1cc(C(C)(C)C)c(O)c(C(C)(C)C)c1` [TCMDC-131329], the “% Inhibition” value turned out to be -8.756%.

Regarding `COc1c(C2CCN(CCCCNC(=O)c3ccc(-c4ccc(C#N)cc4)cc3)CC2)cc(Cl)c2c1CCCC2` [TCMDC-135288], the “% Inhibition” value is listed as -31.75%.

For `COc1cc(Cc2cnc(N)nc2N)cc(OCCCS(=O)(=O)O)c1OC` [TCMDC-137357], the “% Inhibition” value is listed as -4.274%.

`Cc1ccccc1C1CCN(C2CCC(NC(=O)/C=C/c3cccc(Cl)c3Cl)CC2)CC1` (stereo not shown) [TCMDC-133519]: the “% Inhibition” value is -94.66%.

As for `COc1ccc2nc3cc(Cl)ccc3c(NCCCO)c2c1` [TCMDC-124144], the “% Inhibition” value is reported as 20.12%.

With `CCCCN=C(N)Nc1ccc(OCCCOc2ccc(NC(N)=NCCCC)cc2)cc1` [TCMDC-137616], the “% Inhibition” value is given as 55.77%.

Consider `CC(=O)C1(c2ccccc2)CCN(CCC2(c3ccc(Cl)c(Cl)c3)CN(C(=O)C3CCCCC3)CCO2)CC1` (stereo not shown) [TCMDC-135326], for which the “% Inhibition” value is reported as -73.48%.

As for `CC(C)CSc1cc(C(=O)Nc2cc(Cl)ccc2O)ccn1` [TCMDC-138874], the “% Inhibition” value stood at -25.81%.

Take `O=C(Nc1ccccc1Br)c1cn(-c2ccccc2)nc1-c1cccc([N+](=O)[O-])c1` [TCMDC-124624]: the “% Inhibition” value came to 18.14%.

As for `COc1cccc(CNC[C@@H](O)[C@H](Cc2ccccc2)NC(=O)c2cc(N3CCCC3=O)c3[nH]cc(C(C)C)c3c2)c1` [TCMDC-132584], the “% Inhibition” value is -12.1%.

`COc1cc(C2=NN(S(=O)(=O)c3c(Cl)cc(Cl)cc3Cl)CCCC2)ccc1Cl` [TCMDC-136212]: the “% Inhibition” value is on record as -48.52%.

With `O=S(=O)(Nc1cccc(CCN2CCC(N3CCCCC3)CC2)c1)c1ccc(Cl)cc1` [TCMDC-134065], the “% Inhibition” value is 22.65%.

Regarding `Cc1ccc(F)cc1S(=O)(=O)N1CCCCC(c2ccc(C(F)(F)F)cc2)=N1` [TCMDC-134531], the “% Inhibition” value is reported as -12.63%.

Take `COc1cccc(Nc2nccc(NCC(O)c3ccc(C(F)(F)F)cc3)n2)c1` (stereo not shown) [TCMDC-136594]: the “% Inhibition” value is on record as -17.97%.

For `COc1ccc2nccc([C@@H](O)CN3CCC(NC(=O)Cc4cccc5c(Br)cccc45)CC3)c2c1` [TCMDC-141111], the “% Inhibition” value is 22.03%.

In the case of `CN(C)CC(=O)Nc1ccc(-c2ccc3ccnc(N)c3c2)cc1` [TCMDC-133427], the “% Inhibition” value came to 67.97%.

For the molecule `CCCCCCCN1CC[C@@H](C[C@H](N)Cc2ccnc3ccc(OC)cc23)[C@@H](CC)C1` [TCMDC-139827], the “% Inhibition” value is 11.08%.

As for `O=c1cc(NCCCNCc2cccc(Oc3ccccc3)c2)[nH]c2ccccc12` [TCMDC-139309], the “% Inhibition” value was 31.54%.

As to `CC(C)(C)c1ccc(NC(=O)c2cccc(CN3CCCN(Cc4cccc(Cl)c4)CC3)c2)cc1` [TCMDC-135982], the “% Inhibition” value was determined as -61.3%.

Take `Cc1cccc(Cn2c(C(N)=O)nn(-c3ccc([N+](=O)[O-])cc3C#N)c2=S)c1` [TCMDC-134720]: the “% Inhibition” value is reported as 78.61%.

As for `Cc1cc(=O)c(-c2ccc(Sc3ccc(Cl)cc3)cc2)c(C)[nH]1` [TCMDC-137403], the “% Inhibition” value is on record as 33.38%.

For `CC(C)CCN1CCC(Oc2cccc(NC(=O)c3ccc(C(F)(F)F)cc3)c2)CC1` [TCMDC-133738], the “% Inhibition” value turned out to be 13.2%.

For the molecule `Fc1ccc2[nH]c3c(NCCN4CCCCC4)ncnc3c2c1` [TCMDC-123757], the “% Inhibition” value was -41.7%.

On to `COc1cc(Nc2ccnc3cc(-c4ccccn4)ccc23)cc(OC)c1OC` [TCMDC-138203], for which the “% Inhibition” value is on record as 0.8769%.

On to `O=C(Nc1ccc(Br)c(Cl)c1)c1cc([N+](=O)[O-])cc2cn[nH]c12` [TCMDC-123693], for which the “% Inhibition” value was 77.61%.

Turning to `COc1cccc(-c2cc(-c3ccc(NC(=O)c4ccccc4)cc3)c3c(N)ncnc3n2)c1` [TCMDC-134855], the “% Inhibition” value was -19.07%.

On to `Cc1c[nH]c2ccc(/C=C/C(=O)NC3CCC(CCN4CCc5ccc(C#N)cc5CC4)CC3)cc12` (stereo not shown) [TCMDC-139669], for which the “% Inhibition” value is 1.674%.

In the case of `NS(=O)(=O)c1cccc(Br)c1` [TCMDC-123819], the “% Inhibition” value worked out at -1.825%.

On to `CC12CCC(C(=O)N(CC(O)Cn3c4ccc(Cl)cc4c4cc(Cl)ccc43)C1=O)C2(C)C` (stereo not shown) [TCMDC-125719], for which the “% Inhibition” value is given as 82.98%.

Regarding `O=C(NCc1cc2c(cc1Cl)OCO2)c1ccc(CNC2CCN(Cc3ccccc3)CC2)cc1` [TCMDC-140786], the “% Inhibition” value is on record as 7.44%.

With `O=C(Cn1c(CCc2cccc(F)c2F)cc(=O)c2ccccc21)N(Cc1ccc(-c2ccc(C(F)(F)F)cc2)cc1)C1CCN(CCO)CC1` [TCMDC-141226], the “% Inhibition” value turned out to be 84.4%.

As to `COc1cc2nc(Nc3ccc(Oc4ccccc4)cc3)nc(Nc3ccc(Oc4ccccc4)cc3)c2cc1OC` [TCMDC-138238], the “% Inhibition” value was found to be -17.62%.

For the molecule `O=C(NC1CCCCCC1)C1CCCN(C(=O)c2ccc(O)c(-c3ccc(Cl)c(Cl)c3)c2)C1` (stereo not drawn) [TCMDC-140888], the “% Inhibition” value is recorded as 23.53%.

Consider `CCOCc1cnc(C)nc1CNC(=O)c1c(C)[nH]c2ccc(C)cc12` [TCMDC-125780], for which the “% Inhibition” value is reported as 11.26%.

Regarding `O=C1NC(=S)N/C1=C/C=C/c1ccc([N+](=O)[O-])o1` [TCMDC-125757], the “% Inhibition” value was 95.66%.

On to `O=C(NCc1ccccc1)Nc1ccc(-c2ccc(-c3nc4ccc(C(F)(F)F)cc4[nH]3)cc2)cc1` [TCMDC-133157], for which the “% Inhibition” value is recorded as -8.983%.

Consider `Cn1cncc1CNCc1ccc(-c2cccc(-c3nc4ccccc4[nH]3)c2)cc1.O=C(O)C(F)(F)F` [TCMDC-132569], for which the “% Inhibition” value was 52.47%.

In the case of `O=C(NC1CCC(CN2CCC(c3c[nH]c4ccccc34)CC2)CC1)NC12CC3CC(CC(C3)C1)C2` (stereo not shown) [TCMDC-140204], the “% Inhibition” value turned out to be 96.25%.

As for `CCCCN1CCN(CCCCNc2c3ccccc3nc3ccccc23)CC1` [TCMDC-137569], the “% Inhibition” value is listed as 97.88%.

As for `NC(=O)c1cccc(C(=O)Nc2cccc(-c3cccc(-c4nc5ccc(C(F)(F)F)cc5[nH]4)c3)c2)c1` [TCMDC-132199], the “% Inhibition” value was determined as -28.51%.

Regarding `Cc1nc(-c2ccc(-c3ccc(C(=O)Nc4ccc5c(c4)C4(CCNCC4)CO5)cc3)c(C)c2)no1` [TCMDC-138993], the “% Inhibition” value is listed as 45.43%.

With `COc1cccc(OC)c1OCCCOc1c(C)nc(N)nc1N` [TCMDC-131352], the “% Inhibition” value is recorded as 5.526%.

On to `CN1CCN(Cc2ccc(-c3ccc4c(Nc5cc(O)c(Cl)cc5F)ccnc4c3)o2)CC1` [TCMDC-138446], for which the “% Inhibition” value is reported as 74.65%.

Regarding `COC(=O)c1ccc2[nH]cc(C3CCN(CCC4CCN(C(=O)/C=C/c5ccc(Cl)c(Cl)c5)CC4)CC3)c2c1` [TCMDC-139787], the “% Inhibition” value amounted to 19.69%.

With `COc1cccc(C(=O)Nc2ccc(Oc3ccc(Cl)cc3)cc2)c1` [TCMDC-123807], the “% Inhibition” value was -8.512%.

On to `OC(CNCc1ccccc1Oc1ccccc1)c1cccc(C(F)(F)F)c1` (stereo not drawn) [TCMDC-140397], for which the “% Inhibition” value came out at 30.17%.

Take `CCN(CCCN1CCCCC1)c1cc(C)nc(Nc2cc(Br)ccc2C)n1` [TCMDC-132432]: the “% Inhibition” value is recorded as 22.76%.

On to `Brc1ccc(Nc2nc(NCC3CCCO3)c3ccccc3n2)cc1` (stereo not shown) [TCMDC-124563], for which the “% Inhibition” value is 15.52%.

With `CCc1nc2nc(C)cc(Nc3ccc(F)c(Cl)c3)n2n1` [TCMDC-124770], the “% Inhibition” value is recorded as 1.315%.

In the case of `CCOC(=O)c1ccc(NC(=O)NC2CCN(CCCCCNC(=O)/C=C/c3ccc(Cl)c(Cl)c3)C2)cc1` (stereo not shown) [TCMDC-139526], the “% Inhibition” value amounted to 12.95%.
